High-throughput results: PubChem, several laboratories
bCat KO growth: beta-catenin-lacking colon tumor cell growth suppression; HCT116 beta-catenin knockout viability, CellTiter-Glo, 60 h; hits give low values; viability, % at 10 µM; actives 1.5% (n = 140,000);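 active = viability at or under a set limit, the compound median less 4 SD, cut at about 6% in these data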;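 note: 0% = Hyamine 1622 control at 20 µM and 100% = untreated cell control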
p97 inhibitor: blocks human p97 ATPase activity; P55072; recombinant p97 ATPase, Kinase-Glo ATP luminescence, 3 h; inhibition, % at 8 µM; actives 0.42% (n = 220,000); AID 1481; in the data active = inhibition above about 15%;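 note: 0% = DMSO vehicle and 100% = wells lacking enzyme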
Insulin prom inh: TRM-6 insulin promoter activity inhibition. TRM-6 cells (human fetal islet line), insulin promoter-eGFP reporter, imaging; reporter expression induced with tamoxifen. inhibition, % at 2 µM. actives 0.9% (n = 130,000);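 active = inhibition above the mean plus 3 SD, with well images judged a real hit on visual review, cut at about 60% in these data, passing the limit was not always enough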
Lmaj promast: inhibitors of Leishmania major promastigote growth; Leishmania major promastigotes, resazurin fluorescence viability; inhibition, % at 10 µM; actives 9% (n = 200,000); AID 1063; in the data active = inhibition above about 50%;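 note: promastigotes grown with compound for 44 hours at 28 °C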
ROMK mod: human ROMK K+ channel modulation, primary screen | P48048 | Tet-inducible ROMK, thallium flux fluorescence; actives lie on both sides | B-score at 10 µM | actives 2% (n = 130,000);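 active = signal ratio slope over the read window, or its plate-corrected B-score, at least 3 SD from the plate mean, either direction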;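 note: B-score of the F/F0 ratio slope over 7 to 12 s after thallium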
Target sequence (P48048 whole entry, looked up): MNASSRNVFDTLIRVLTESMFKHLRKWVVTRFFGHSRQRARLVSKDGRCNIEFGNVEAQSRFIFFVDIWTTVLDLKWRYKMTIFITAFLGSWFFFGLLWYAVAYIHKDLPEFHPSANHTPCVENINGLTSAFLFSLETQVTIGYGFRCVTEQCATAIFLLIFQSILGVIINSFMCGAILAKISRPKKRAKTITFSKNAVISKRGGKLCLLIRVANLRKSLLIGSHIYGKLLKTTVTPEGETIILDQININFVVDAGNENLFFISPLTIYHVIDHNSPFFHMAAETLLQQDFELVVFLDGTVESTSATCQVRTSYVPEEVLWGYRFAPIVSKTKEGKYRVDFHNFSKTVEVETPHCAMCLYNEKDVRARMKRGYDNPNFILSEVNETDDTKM
HCT116 PTEN-null: PTEN-deleted cell growth suppression | HCT116 PTEN-null viability, CellTiter-Glo, 60 h; hits give low values | viability, % at 10 µM | actives 1.2% (n = 140,000);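 active = viability at or below a set limit, 4 SD under the median of all tested compounds, cut at about 3.7% in these data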;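 note: PTEN knockout HCT116 line with beta catenin targeted HCT116 as companion control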
L major 1uM: blocks Leishmania major promastigote growth at 1 uM, repeat screen | shares compounds with Lmaj promast | L. major promastigote growth, resazurin fluorescence, 48 h | inhibition, % at 1 µM | actives 13% (n = 1,100) | AID 1258;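 active = inhibition above about 50% in both repeat tests, limit read from the data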
* marks the source's active call; other numbers are inactive results; . = not tested or not shown. Sampled rows, rich in hits. Any-hit rate of the full collection: about 10%.

SMILES	bCat KO growth	p97 inhibitor	Insulin prom inh	Lmaj promast	ROMK mod	HCT116 PTEN-null	L major 1uM
Nn1c(SC/C=C/c2ccccc2)nnc1-c1cccnc1	86.6	0.1	-12.5	-0.2	.	102.8	.
O=C(Nc1ccccc1)c1cccc(S(=O)(=O)N2CCCCC2)c1	47.7	-5.0	-21.6	19.5	.	59.2	.
COCCNC(=O)CSc1nnc(-c2ccccc2)c(-c2ccccc2)n1	.	2.0	.	-3.0	0.148	.	.
CC(=O)N(c1ccc2oc(=O)sc2c1)S(=O)(=O)c1ccccc1	93.6	5.0	30.0	-2.5	-0.314	96.0	.
Nc1ccc2nc(SCc3ccc([N+](=O)[O-])cc3)sc2c1	95.8	1.3	.	68.6*	.	86.9	11.3
COC(=O)c1ccc(COc2ccc(C3C4=C(CCCC4=O)Nc4onc(C)c43)cc2)cc1 (centres undefined)	90.0	5.2	-18.4	100.1*	-0.612	97.8	54.8*
O=[N+]([O-])c1cccc(-c2nnc(SCc3cccnc3)o2)c1	.	4.2	.	-3.5	0.329	.	.
O=C(O)CCC1(c2ccccc2)NC(=O)NC1=O (centres undefined)	.	0.2	.	.	1.56	.	.
CN(C(=O)c1ccc2c(c1)SC1=NS(=O)(=O)CCN12)C(c1ccccc1)c1ccccc1	81.0	0.0	17.9	74.7*	0.695	77.0	-17.3
Cc1ccc(C2=NNC(=O)C(c3ccc(Cl)cc3)C2)cc1 (centres undefined)	85.8	-7.3	.	69.5*	-0.103	100.6	-20.2
O=C(NNC(=S)Nc1ccccc1)c1ccncc1	108.1	1.1	.	-6.0	-0.128	94.9	.
CN(C(=O)COC(=O)c1ccc(-c2ccc(O)cc2)cc1)C1CCS(=O)(=O)C1 (centres undefined)	.	-4.1	.	.	.	.	.
O=C(Nc1ccc2nc(-c3ccco3)[nH]c2c1)c1cccs1	86.9	7.1	-12.3	88.3*	.	77.9	-20.3
Cc1ccc(OCC(O)CN2CCN(CC(O)COc3ccc(C)cc3)CC2)cc1 (centres undefined)	89.2	1.0	.	57.0*	-1.69	97.2	-6.5
Nc1ccccc1Nc1ccccc1	72.4	-0.6	3.9	99.3*	.	64.1	-16.2
CCOC(=O)C[n+]1c(C)sc2ccc(OC)cc21	90.3	2.8	-33.3	1.2	0.00707	85.2	.
CCC(CC)c1nnc(NC(=O)C2=NNC(=O)CC2)s1	.	4.1	16.7	-7.3	0.782	.	.
O=S(=O)(NC(=NCCc1ccc(Cl)cc1)c1ccccc1Cl)c1cccs1	.	4.4	.	99.9*	0.0592	.	-4.5
Cc1ccccc1OCC(=O)OCC(=O)NCC1CCCO1 (centres undefined)	.	0.9	.	-13.7	0.00996	.	.
COc1cccc(-c2noc(-c3ccc(Cl)nc3)n2)c1	.	-2.7	-47.1	4.4	-1	.	.
Cc1ccc(-n2cc(CN(C)CCc3cn[nH]c3)c(-c3cccc(C)c3)n2)cc1	.	-1.1	.	64.7*	-1.71	.	-13.7
O=C(NCCCn1ccnc1)C1CC(c2ccccc2Cl)=NO1 (centres undefined)	.	0.5	.	.	.	.	.
Cc1[nH]c2ccccc2c1N=Nc1ccccc1C(=O)O	86.2	6.5	14.8	68.2*	0.485	88.5	-5.4
Cc1ccc(-n2nnnc2CCl)cc1	.	2.8	.	95.7*	-0.875	.	14.7
C=CCn1c(SCC(=O)N2CCCCC2)nnc1-c1ccncc1	.	-0.6	.	-2.0	1	.	.
SMILES	bCat KO growth	p97 inhibitor	Insulin prom inh	Lmaj promast	ROMK mod	HCT116 PTEN-null	L major 1uM
CCCCCCc1cc2cc(C(=O)Nc3ccccc3)c(=O)oc2cc1O	1.5*	5.1	0.0	86.2*	1.01	1.7*	4.4
Cc1ccc(C(O)(COC(=O)C(C)C)COC(=O)C(C)C)c(O)c1	.	-4.7	.	60.5*	.	.	-10.4
CC(C)C[C@H](NC(=O)OC(C)(C)C)C(=O)N/N=C/C1=Cc2ccccc2OC1C (some centres undefined)	58.0	2.7	40.0	98.1*	.	50.1	-3.9
CC(C)/C(=N\NS(=O)(=O)c1ccc(Br)cc1)c1cccs1	.	-1.5	16.7	-4.7	0.016	.	.
COCCNC(=O)C(C)Oc1ccc(Cl)cc1Cl (centres undefined)	97.6	-1.1	7.1	-5.7	.	103.4	.
Cc1nn(C)c(C)c1S(=O)(=O)N1CCCC(C(=O)N2CCN(c3ccc(Cl)cc3)CC2)C1 (centres undefined)	87.1	0.4	-77.5	5.9	.	80.2	.
Cc1ccc(C)c(-n2cc[nH]c2=S)c1	94.5	6.2	.	-5.8	.	94.3	.
COc1ccccc1Oc1cc(C#N)c(C#N)cc1-n1nnc2ccccc21	48.3	2.8	-5.9	98.0*	0.598	41.0	-1.7
Cc1cc2nc3c(nc2cc1C)C1(C(=O)N(C)C)CCC3(C)C1(C)C (centres undefined)	101.0	-6.0	21.9	93.6*	-1.34	93.6	-11.0
CCC(/C=C1\Sc2ccc(OC)cc2N1CCO)=C\c1sc2ccc(OC)cc2[n+]1CCO	2.5*	-9.6	-41.7	100.2*	-0.415	0.9*	100.3*
Cc1ccc(CSCc2ccc(C(=O)NCCCN3CCOCC3)o2)cc1	.	-1.3	-73.3	2.0	-0.0108	.	.
O=C(CSc1nnc(Nc2ccccc2)s1)Nc1ccc(S(=O)(=O)N2CCOCC2)cc1	52.9	3.0	14.3	9.7	0.291	55.6	.
c1cncc(CNc2ncnc3sccc23)c1	.	5.8	.	6.8	-0.547	.	.
Cc1[nH]c2ccccc2c1/C=N/NC(=S)NC(C)C	.	-1.1	11.8	31.3	-0.0566	.	.
Cc1ccc(C(C)(C)C)c(OCCCn2ccnc2)c1	64.2	-0.6	23.1	42.6	-2.04	76.2	.
CCn1c(-c2ccc(N(C)C)cc2)nc2ccccc21	8.1	-1.0	38.5	96.9*	.	13.5	21.8
Oc1c(Cl)cc(Cl)cc1/C=C/c1ccc2cccc(O)c2n1	.	7.0	.	45.7	-0.514	.	.
CC1=CCC(/C=N\Nc2nnc3c(n2)[nH]c2ccccc23)CC1 (centres undefined)	88.4	6.0	.	51.8*	.	95.8	-0.7
CCCNC(=O)OCCC12CC3CC(CC(C3)C1)C2	79.2	-0.4	69.2*	97.1*	0.174	81.9	-15.9
O=[N+]([O-])c1cc([N+](=O)[O-])c2n[nH]c(-c3ccccc3)c2c1	.	5.3	-7.7	98.2*	.	.	53.5*
C(=C/c1nccc2c1[nH]c1ccccc12)/c1ccc2c(c1)OCO2	.	4.9	-226.3	95.9*	-0.519	.	5.5
O=C(C1=C[C@H](c2ccc(Br)cc2)C[C@H](OCCCCO)O1)N1CCN(Cc2ccc3c(c2)OCO3)CC1	.	2.4	.	84.0*	.	.	-12.3
CCOc1ccc(-c2nnc3sc(-c4c(OC)cccc4OC)nn23)cc1	.	-5.8	10.0	4.5	0.33	.	.
